In all, about 5,500 compounds went through this assay and about 2,000 (36%) were called active. Roughly 18% stayed inconclusive and do not appear here. Rule as the data show it: active = normalized growth mostly below about 0.91 (no sharp cut-off); inconclusive = no clear call, values can overlap the other calls; inactive = mostly above about 0.92. Some of the results follow.
Assay: chemical genetic growth profiling, strain panel (AID 1159580);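 also: tested at 20 µM; growth read once vehicle control cultures reached saturation at 30 °C; 1 = growth at the plate median or of vehicle wells; lower values mean less growth of the strain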
Settings: S. cerevisiae deletion strains, growth OD
[1] = locus YAR019C, strain CDC15, stronger effect = lower value
[2] = locus YBL105C, strain PKC1, stronger effect = lower value
[3] = locus YBR135W, strain CKS1, stronger effect = lower value
[4] = locus YBR136W, strain MEC1, stronger effect = lower value
[5] = locus YBR160W, strain CDC28, stronger effect = lower value
[6] = locus YDL017W, strain CDC7, stronger effect = lower value
[7] = locus YDL028C, strain MPS1, stronger effect = lower value
[8] = locus YDL101C, strain DUN1, stronger effect = lower value
[9] = locus YDL108W, strain KIN28, stronger effect = lower value
[10] = locus YDL132W, strain cdc53, stronger effect = lower value
[11] = locus YDL214C, strain PRR2, stronger effect = lower value
[12] = locus YDR052C, strain DBF4, stronger effect = lower value
[13] = locus YDR054C, strain cdc34, stronger effect = lower value
[14] = locus YDR226W, strain ADK1, stronger effect = lower value
[15] = locus YDR477W, strain SNF1, stronger effect = lower value
[16] = locus YER123W, strain YCK3, stronger effect = lower value
[17] = locus YER133W, strain GLC7, stronger effect = lower value
[18] = locus YFL009W, strain cdc4, stronger effect = lower value
[19] = locus YFL029C, strain CAK1, stronger effect = lower value
[20] = locus YFR003C, strain YPI1, stronger effect = lower value
[21] = locus YFR019W, strain FAB1, stronger effect = lower value
[22] = locus YFR028C, strain CDC14, stronger effect = lower value
[23] = locus YGR040W, strain KSS1, stronger effect = lower value
[24] = locus YGR052W, strain FMP48, stronger effect = lower value
[25] = locus YGR092W, strain DBF2, stronger effect = lower value
[26] = locus YHR030C, strain SLT2, stronger effect = lower value
[27] = locus YHR079C, strain IRE1, stronger effect = lower value
[28] = locus YHR082C, strain KSP1, stronger effect = lower value
[29] = locus YHR205W, strain SCH9, stronger effect = lower value
[30] = locus YIL147C, strain SLN1, stronger effect = lower value
[31] = locus YJL095W, strain BCK1, stronger effect = lower value
[32] = locus YJL128C, strain PBS2, stronger effect = lower value
[33] = locus YJL157C, strain FAR1, stronger effect = lower value
[34] = locus YJR016C, strain ILV3, stronger effect = lower value
[35] = locus YJR066W, strain TOR1 (second series), stronger effect = lower value
[36] = locus YJR066W, strain TOR1, stronger effect = lower value
[37] = locus YKL048C, strain ELM1, stronger effect = lower value
[38] = locus YKL067W, strain YNK1, stronger effect = lower value
[39] = locus YKL101W, strain HSL1, stronger effect = lower value
[40] = locus YKL193C, strain SDS22, stronger effect = lower value
[41] = locus YKL203C, strain TOR2, stronger effect = lower value
[42] = locus YLR113W, strain HOG1, stronger effect = lower value
[43] = locus YLR133W, strain CKI1, stronger effect = lower value
[44] = locus YLR403W, strain SFP1, stronger effect = lower value
[45] = locus YML070W, strain DAK1, stronger effect = lower value
[46] = locus YMR001C, strain CDC5, stronger effect = lower value
[47] = locus YMR205C, strain PFK2 (second series), stronger effect = lower value
[48] = locus YMR277W, strain FCP1, stronger effect = lower value
[49] = locus YNL006W, strain LST8, stronger effect = lower value
[50] = locus YNL020C, strain ARK1, stronger effect = lower value
[51] = locus YNL161W, strain CBK1, stronger effect = lower value
[52] = locus YNL183C, strain NPR1, stronger effect = lower value
[53] = locus YNL207W, strain RIO2, stronger effect = lower value
[54] = locus YNL222W, strain SSU72, stronger effect = lower value
[55] = locus YNL307C, strain MCK1 (second series), stronger effect = lower value
[56] = locus YOL078W, strain AVO1, stronger effect = lower value
[57] = locus YOL136C, strain PFK27, stronger effect = lower value
[58] = locus YOR061W, strain CKA2, stronger effect = lower value
[59] = locus YOR119C, strain RIO1, stronger effect = lower value
[60] = locus YOR231W, strain MKK1, stronger effect = lower value
[61] = locus YOR329C, strain SCD5, stronger effect = lower value
[62] = locus YPL031C, strain PHO85, stronger effect = lower value
[63] = locus YPL153C, strain RAD53, stronger effect = lower value
[64] = locus YPL204W, strain HRR25, stronger effect = lower value
[65] = locus YPL209C, strain IPL1, stronger effect = lower value
[66] = locus YPL256C, strain CLN2, stronger effect = lower value
[67] = locus YPR025C, strain CCL1, stronger effect = lower value
[68] = locus YPR106W, strain ISR1, stronger effect = lower value
[69] = locus YPR111W, strain DBF20, stronger effect = lower value
[70] = strain NNK1, stronger effect = lower value
[71] = strain TSCII, stronger effect = lower value

Measured: normalized growth

Brc1ccc(-c2csc(-c3ccncc3)n2)cc1
active: [8] 0.888 | [12] 0.892 | [13] 0.862 | [14] 0.895 | [17] 0.683 | [18] 0.878 | [23] 0.59 | [24] 0.41 | [25] 0.443 | [26] 0.312 | [31] 0.149 | [36] 0.24 | [41] 0.221 | [42] 0.315 | [52] 0.257 | [53] 0.839 | [59] 0.306 | [60] 0.488 | [63] 0.609 | [64] 0.64 | [66] 0.578 | [70] 0.875
inactive: [1] 0.909 | [2] 0.943 | [3] 0.904 | [4] 0.916 | [5] 0.904 | [6] 0.923 | [7] 0.92 | [9] 0.932 | [10] 0.94 | [11] 0.848 | [15] 0.705 | [16] 0.703 | [19] 0.911 | [20] 0.942 | [21] 0.874 | [22] 0.895 | [27] 0.632 | [28] 0.635 | [29] 0.622 | [30] 0.919 | [32] 0.958 | [33] 0.847 | [34] 0.914 | [35] 0.797 | [37] 0.889 | [38] 0.856 | [39] 0.889 | [40] 0.891 | [43] 0.844 | [44] 0.689 | [45] 0.77 | [46] 0.901 | [47] 0.854 | [48] 0.892 | [49] 0.939 | [50] 0.868 | [51] 0.908 | [54] 0.938 | [55] 0.847 | [56] 0.898 | [57] 0.846 | [58] 0.925 | [61] 0.933 | [62] 0.687 | [65] 0.919 | [67] 0.92 | [68] 0.919 | [69] 0.902 | [71] 0.88

Cc1ccc(-c2csc(-c3ccncc3)n2)cc1
inactive: [2] 0.928 | [3] 0.903 | [4] 0.912 | [5] 0.909 | [6] 0.922 | [7] 0.898 | [9] 0.914 | [11] 0.781 | [12] 0.938 | [13] 0.879 | [14] 0.905 | [18] 0.89 | [19] 0.89 | [20] 0.921 | [21] 0.859 | [23] 0.718 | [24] 0.717 | [27] 0.674 | [28] 0.747 | [29] 0.72 | [30] 0.915 | [32] 0.919 | [33] 0.764 | [34] 0.922 | [35] 0.753 | [36] 0.53 | [37] 0.928 | [38] 0.758 | [39] 0.872 | [41] 0.782 | [43] 0.837 | [44] 0.706 | [45] 0.788 | [46] 0.91 | [47] 0.771 | [49] 0.925 | [50] 0.842 | [51] 0.909 | [52] 0.672 | [53] 0.905 | [54] 0.897 | [55] 0.773 | [57] 0.814 | [58] 0.89 | [59] 0.719 | [60] 0.691 | [61] 0.92 | [63] 0.688 | [65] 0.913 | [67] 0.914 | [68] 0.924 | [69] 0.902 | [70] 0.911
active: [1] 0.888 | [8] 0.912 | [10] 0.891 | [15] 0.68 | [16] 0.615 | [17] 0.661 | [22] 0.89 | [25] 0.441 | [26] 0.423 | [31] 0.374 | [40] 0.879 | [42] 0.653 | [48] 0.865 | [56] 0.866 | [62] 0.649 | [64] 0.618 | [66] 0.697 | [71] 0.873

C=C(C)C1(O)OC(=O)C=C1OC (configuration not stated)
inactive: locus YBR021W, strain FUR4, stronger effect = lower value 0.995 | locus YBR229C, strain ROT2, stronger effect = lower value 0.944 | locus YCL029C, strain bik1, stronger effect = lower value 0.977 | locus YDL035C, strain GPR1, stronger effect = lower value 0.987 | locus YDL074C, strain BRE1, stronger effect = lower value 1.01 | [8] 0.994 | locus YDL185W, strain tfp1, stronger effect = lower value 0.968 | locus YDL192W, strain arf1, stronger effect = lower value 0.984 | locus YDR101C, strain arx1, stronger effect = lower value 1 | locus YDR150W, strain NUM1, stronger effect = lower value 0.986 | locus YDR162C, strain NBP2, stronger effect = lower value 0.961 | locus YDR318W, strain mcm21, stronger effect = lower value 0.981 | locus YDR388W, stronger effect = lower value 0.997 | locus YDR502C, strain sam2, stronger effect = lower value 0.996 | locus YEL061C, strain CIN8, stronger effect = lower value 0.989 | locus YER110C, stronger effect = lower value 0.991 | locus YER155C, strain BEM2, stronger effect = lower value 0.996 | locus YER167W, strain BCK2, stronger effect = lower value 0.978 | locus YGL078C, strain dbp3, stronger effect = lower value 0.991 | locus YGL086W, strain mad1, stronger effect = lower value 1.03 | locus YGL248W, strain PDE1, stronger effect = lower value 0.978 | locus YGR078C, strain PAC10, stronger effect = lower value 1.03 | locus YGR135W, strain pre9, stronger effect = lower value 0.983 | locus YGR252W, strain gcn5, stronger effect = lower value 0.98 | [26] 0.981 | locus YHR079C, strain IRE1 (second series), stronger effect = lower value 0.986 | locus YHR094C, strain hxt1, stronger effect = lower value 0.983 | locus YHR129C, strain ARP1, stronger effect = lower value 0.985 | locus YHR200W, strain rpn10, stronger effect = lower value 0.994 | locus YIL066C, strain RNR3, stronger effect = lower value 0.965 | locus YIL073C, strain SPO22, stronger effect = lower value 0.978 | locus YIL125W, strain kgd1, stronger effect = lower value 0.98 | locus YIR030C, strain dcg1, stronger effect = lower value 0.986 | [31] 1.06 | locus YJL134W, strain LCB3, stronger effect = lower value 0.981 | locus YJL168C, strain set2, stronger effect = lower value 0.992 | locus YJL187C, strain SWE1 (second series), stronger effect = lower value 1 | locus YJR043C, strain POL32, stronger effect = lower value 0.948 | locus YJR075W, strain HOC1, stronger effect = lower value 1.03 | locus YKL009W, strain mrt4, stronger effect = lower value 1.01 | locus YKL068W, stronger effect = lower value 0.965 | locus YKL085W, strain MDH1 (second series), stronger effect = lower value 0.962 | locus YKL085W, strain MDH1, stronger effect = lower value 0.962 | locus YKL190W, strain CNB1, stronger effect = lower value 1 | locus YKR001C, strain vps1, stronger effect = lower value 0.995 | locus YLR039C, strain RIC1, stronger effect = lower value 0.963 | locus YLR058C, strain SHM2, stronger effect = lower value 0.97 | locus YLR102C, strain apc9, stronger effect = lower value 0.99 | locus YLR262C, strain YPT6, stronger effect = lower value 0.918 | locus YLR268W, strain sec22, stronger effect = lower value 1.04 | locus YLR330W, strain CHS5, stronger effect = lower value 0.992 | locus YLR342W, strain FKS1 (second series), stronger effect = lower value 0.985 | locus YLR371W, strain rom2, stronger effect = lower value 0.97 | locus YLR418C, strain cdc73, stronger effect = lower value 0.964 | locus YML016C, strain PPZ1, stronger effect = lower value 0.978 | locus YML032C, strain rad52, stronger effect = lower value 0.975 | locus YML124C, strain tub3, stronger effect = lower value 0.984 | locus YMR078C, strain ctf18, stronger effect = lower value 0.991 | locus YMR223W, strain ubp8, stronger effect = lower value 0.992 | locus YMR263W, strain SAP30, stronger effect = lower value 1.01 | locus YMR307W, strain GAS1, stronger effect = lower value 0.947 | locus YNL067W, strain RPL9B, stronger effect = lower value 1.03 | locus YNL128W, strain TEP1, stronger effect = lower value 0.997 | locus YNL153C, strain GIM3, stronger effect = lower value 1.02 | locus YNL233W, strain BNI4, stronger effect = lower value 1.04 | locus YNL250W, strain rad50, stronger effect = lower value 0.958 | locus YNL271C, strain bni1, stronger effect = lower value 0.989 | locus YNL298W, strain CLA4, stronger effect = lower value 1.02 | locus YNL307C, strain MCK1, stronger effect = lower value 0.999 | locus YNL322C, strain KRE1, stronger effect = lower value 0.98 | locus YNR052C, strain pop2, stronger effect = lower value 1.01 | locus YOL006C, strain TOP1, stronger effect = lower value 1.05 | locus YOL012C, strain htz1 1.2 | locus YOL147C, strain pex11, stronger effect = lower value 0.991 | [58] 0.964 | locus YOR069W, strain VPS5, stronger effect = lower value 0.985 | locus YOR136W, strain idh2, stronger effect = lower value 1 | locus YOR144C, strain elg1, stronger effect = lower value 0.981 | locus YOR184W, strain ser1, stronger effect = lower value 0.973 | locus YOR316C, strain cot1, stronger effect = lower value 0.994 | locus YPR119W, strain clb2, stronger effect = lower value 0.987 | locus YPR141C, strain kar3, stronger effect = lower value 0.977 | locus YPR163C, strain tif3, stronger effect = lower value 0.99 | locus YPR167C, strain met16, stronger effect = lower value 0.992 | strain wtn01, stronger effect = lower value 1.02

From PubChem BioAssay AID1159580 (chemical genetic matrix, 2015)
